Bioassay records from PubChem BioAssay.
Most compounds without a hit are left out; they make up all but 7.3% or so of the library.
Rab9 promoter act – activators of Rab9 promoter; Huh7 Rab9 promoter-luciferase reporter, luminescence, 24 h; 320,000 compounds, 2.8% hits; Potency, µM (titrated, usually from 9.22 µM), hits mostly activators; also: nearly all actives have a fitted effect of over 60% in size
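Huh7 cells stably carrying Rab9 promoter–luciferase reporter, plated 1500 cells/well, compound added after 2 h and incubated 24 h at 37 °C; luciferase luminescence then read after 10 min with detection reagent.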
NPC1 prom act – NPC1 promoter activation; Potency, µM (titrated, usually from 9.22 µM), usual class: activators; 320,000 compounds, 2.4% hits; Huh7 NPC1 promoter luciferase reporter, 24 h; also: nearly all actives have a fitted effect of over 60% in size
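Luciferase expression driven by the NPC1 promoter was measured in stably transfected Huh7 cells after a 24 h compound incubation, using a luciferase reagent and a luminescence read.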
SMN2 splice up – SMN2 splice variant enhancement | HEK293 SMN2-luciferase splicing reporter, luminescence, 30-36 h | Potency, µM (doses to about 46.1 µM), hits mostly activators | 210,000 compounds, 2.8% hits; also: nearly all actives have a fitted effect of over 55% in size
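qHTS luciferase splicing reporter: luminescence rises when SMN2 exon 7 is included in transfected HEK293 cells. Compound exposure lasted 30-36 h at 37C, with 4.5 mM final sodium butyrate as control, followed by a ONE-Glo read.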
FLuc counter – inhibits or activates purified firefly luciferase, miR-21 counter-screen. P08659. purified FLuc, Km substrates, luminescence inhibition. Potency, µM (highest dose often 57.5 µM), usual class: inhibitors. 360,000 compounds, 6.9% hits. AID 588342; also: nearly all actives have a fitted effect of over 55% in size
Target sequence (P08659 whole entry, looked up): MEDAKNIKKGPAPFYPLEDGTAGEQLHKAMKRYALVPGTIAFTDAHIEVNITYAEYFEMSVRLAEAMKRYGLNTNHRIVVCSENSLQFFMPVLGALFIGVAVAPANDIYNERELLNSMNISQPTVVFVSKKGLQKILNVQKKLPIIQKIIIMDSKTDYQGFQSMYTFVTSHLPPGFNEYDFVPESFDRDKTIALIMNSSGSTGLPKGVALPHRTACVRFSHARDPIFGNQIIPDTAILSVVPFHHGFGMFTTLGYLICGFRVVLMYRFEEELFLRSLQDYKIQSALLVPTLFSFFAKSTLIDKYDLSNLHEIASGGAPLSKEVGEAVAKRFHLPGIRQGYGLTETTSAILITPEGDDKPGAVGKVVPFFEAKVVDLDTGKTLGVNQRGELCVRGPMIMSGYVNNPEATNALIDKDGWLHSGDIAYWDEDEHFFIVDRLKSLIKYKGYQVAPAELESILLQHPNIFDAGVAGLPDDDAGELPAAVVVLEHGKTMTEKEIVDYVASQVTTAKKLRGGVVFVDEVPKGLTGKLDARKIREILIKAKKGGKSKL
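Purified P. pyralis luciferase, 10 nM final, with Km-level 10 uM D-luciferin and 10 uM ATP in 50 mM Tris acetate pH 7.5, 10 mM Mg acetate, 0.01% Tween-20, 0.05% BSA; 6-point qHTS titration about 60 µM downward; luminescence read.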
Luc counter – blocks Kinase-Glo luciferase, a counter-screen artifact; Q27757; Kinase-Glo luciferase, ATP luminescence, 8 min; Potency, µM (highest dose often 38.3 µM), hits mostly inhibitors; 200,000 compounds, 0.28% hits; AID 1379; also: nearly all actives have a fitted effect of over 60% in size
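Substrate mix (final 50 mM imidazole pH 7.2, 50 mM KCl, 7 mM MgCl2, 10 uM ATP, 0.01% Tween 20, 0.05% BSA) plus pin-tool compound, then Kinase-Glo detection mix; 8 min ambient, luminescence read.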
Numbers stand for hits; - = inactive; ? = inconclusive; . = no result given; [ ] = dose if it differs, or a comment. Calls follow the shape of the dose curve; as a rule, active = well fitted curve in the direction sought with a large enough effect; inconclusive = small, poorly fitted or top-dose-only effect, or another doubt; inactive = no such curve, though single readings can be large; an effect the other way counts as inactive or inconclusive.

SMILES	Rab9 promoter act	NPC1 prom act	SMN2 splice up	FLuc counter	Luc counter
CCCC(=O)NC(=S)Nc1sc2c(c1C(N)=O)CCC2	-	-	?	4.3µM	-
CN(C(=O)C1=CC(c2ccc3c(c2)OCO3)=NS(=O)(=O)N1C)c1ccccc1	.	.	.	-	.
O=C(O)c1cccc(NC(=O)c2cc(NC(=O)c3ccccc3)cc(NC(=O)c3ccccc3)c2)c1	-	-	.	?	.
Cc1ccc(OCc2ccc(C(=O)N3CCOCC3)cc2)cc1C	1.4µM	3.5µM	11µM	6.7µM	-
COc1ccc(/C=N\NC(=O)c2cc(O)c(O)c(O)c2)cc1COc1ccc(C(=O)OCC(C)C)cc1	-	-	.	23.9µM	.
COc1ccc(-c2nc(-c3ccncc3)no2)c(OC)c1	0.71µM	?	.	0.95µM	.
CCCn1c(-c2ccc(F)cc2)nc2c(NC(C)CCCN(CC)CC)nc(C)nc21 (centres undefined)	.	.	-	.	-
O=C(Cc1ccc2c(c1)OCCO2)c1c(O)cc(O)cc1O	?	-	-	27µM	-
O=C(O)c1ccc(N/N=C/C(Br)=C/c2ccccc2)cc1	0.32µM	0.35µM	.	0.48µM	.
COc1ccc(Cn2ccc3nc(C)c(C(=O)Nc4cc(C)cc(C)c4)cc3c2=O)cc1	.	.	.	-	.
NS(=O)(=O)c1ccc2nc(NC(=O)c3ccncc3)sc2c1	-	-	.	6.7µM	.
Cc1nc2nncn2c(Nc2ccc(F)cc2)c1C	.	.	-	-	.
CCOc1ccccc1NC(=S)NC(=O)c1ccco1	-	-	.	?	.
COc1ccc(/C(N)=N/OC(=O)c2cccc([N+](=O)[O-])c2C)cc1	-	-	-	17µM	-
CC1CC(C)CN(S(=O)(=O)c2cccc3cccnc23)C1 (centres undefined)	-	-	-	-	-
Cc1cc(=O)n(CC(=O)NCc2ccc(OC(C)C)cc2)c2c1c(C)nn2-c1cccc(F)c1	.	.	.	-	.
COc1ccc(C(=O)CCc2nc3ccccc3s2)cc1	-	-	-	19µM	-
O=C(/C=C/Nc1ccccc1F)c1cccs1	3.98µM	?	2µM	0.239µM	?
Cc1ccc(Cn2ccn(CC(=O)Nc3c(C)cc(C)cc3C)c(=O)c2=O)cc1	.	.	.	-	.
CCOc1ccc(OCc2cccc(C(=O)N3CCCC3)c2)cc1	0.45µM	0.35µM	2.8µM	3µM	-
COc1ccc(C(=O)C2CCCN(C3Cc4ccccc4C3)C2)c(OC)c1 (centres undefined)	?	-	.	27µM	-
O=C(Nc1ccc(N2CCCC2)cc1)c1cccc(Cl)c1Cl	?	?	.	-	.
O=C(CCNC(=O)c1ccc([N+](=O)[O-])cc1)NCCc1ccccc1	-	-	.	-	.
COCCOC(=O)C1=C(C)NC(=O)NC1c1cn(-c2ccccc2)nc1-c1ccccc1 (centres undefined)	.	.	-	-	.
COc1ccc(C(=O)Nc2ccc3c4c(cccc24)CC3)cc1	?	?	-	15µM	-
SMILES	Rab9 promoter act	NPC1 prom act	SMN2 splice up	FLuc counter	Luc counter
Nc1ncccc1OCc1ccc(Cl)c(Cl)c1	1.4µM	2.8µM	.	7.6µM	.
COC(=O)c1ccc(COc2ccc(C)c(C)c2)o1	1.6µM	1.4µM	.	?	.
COc1ccc(C(=O)N[C@H](C(=O)Nc2nc3ccccc3[nH]2)C(C)C)cc1	-	-	10µM	6.7µM	-
COc1ccc2c(c1)O[C@@H](c1ccc3c(c1)OCO3)[C@H](OC(=O)Nc1ccc(C)c(Br)c1)C2=O	.	.	-	.	-
CCn1ncc(/C=C/C(=O)c2ccccc2)c1C	?	?	?	?	10µM
Cc1ccc2nc(/C(C#N)=C/c3ccc(-c4cccc([N+](=O)[O-])c4)o3)[nH]c2c1	-	-	-	?	-
COc1cc2c3cc1Oc1cc(ccc1O)C[C@@H]1c4c(cc(OC)c(O)c4Oc4ccc(cc4)C[C@H]3[N+](C)(C)CC2)CC[N+]1(C)C	.	.	-[9.22 µM]	.	-[7.66 µM]
O=S(=O)(/N=C(/Nc1nc2ccccc2s1)c1ccccc1)c1ccc(F)cc1	?	-	.	19µM	.
C=CCSc1ncc(-c2ccccc2)cn1	-	-	-	15µM	-
CC(=O)Nc1ccc(NC(=O)CSc2nnc(-c3cc(C)[nH]n3)n2N)cc1	-	-	.	-	.
COc1ccc(NC(=O)CSc2nc3ccccc3n2CC(=O)N2CCCC(C)C2)cc1 (centres undefined)	.	.	.	-	.
CCc1ccc(/C=N/NC(=O)c2c[nH]c3ccccc23)s1	1.3µM	2µM	6.3µM	6µM	-
COc1ccc(Cn2cccc(NC(=O)Nc3cccc(OC)c3)c2=O)cc1	-	-	.	21.3µM	.
Cc1ccc(C)c(CN2C(=O)CSc3ccc(C(=O)NCCc4ccc(Cl)cc4)cc32)c1	.	.	-	-	.
O=[N+]([O-])c1cccc(CSc2nc3ccccc3[nH]2)c1	-	-	-[1.84 µM]	?	-
CCOC(=O)c1c(-c2ccccc2)nc2cc(C)ccn12	?	?	-	11µM	-
